From PubChem BioAssay AID588579 (National Center for Advancing Translational Sciences (NCATS), 2011)
Where “and” joins values, the source holds several entries; their conditions need not be identical. Identical values can stand only once. Hit rate of the full screen: of about 400,000 compounds, about 2,200 (0.55%) were called active. About 1% were inconclusive and are not listed. The call rests on the fitted dose curve; in most records, active means well fitted inhibition curve with a large enough effect; inconclusive means small, poorly fitted or top-dose-only effect, or another doubt; inactive means no such curve, though single readings can be large or run the other way. Only a selection was taken, and actives are over-represented in it overall. Positions of bridges follow the written chain, without caps; N, C: chain ends. Residues, ends and D or L forms follow the SMILES beside them.

Target: DNA polymerase kappa (Homo sapiens) (UniProt Q9UBT6)
Test: qHTS for Inhibitors of Polymerase Kappa
Conditions: purified Pol kappa, fluorescent DNA synthesis assay, 10 min; series mostly up to 107 µM
Method in brief: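 Readout: fluorescence, taken kinetically at 0 and 10 min. Conditions: 10 nM Pol kappa, 15 min RT compound preincubation, 50 nM substrate final. Controls: enzyme-free buffer wells.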
On the % scale 0 is the no-effect control and ±100 the full control effect; potency means the concentration at half of the fitted maximal effect.

Chain of DNA polymerase kappa (Homo sapiens) (Q9UBT6 whole entry, looked up): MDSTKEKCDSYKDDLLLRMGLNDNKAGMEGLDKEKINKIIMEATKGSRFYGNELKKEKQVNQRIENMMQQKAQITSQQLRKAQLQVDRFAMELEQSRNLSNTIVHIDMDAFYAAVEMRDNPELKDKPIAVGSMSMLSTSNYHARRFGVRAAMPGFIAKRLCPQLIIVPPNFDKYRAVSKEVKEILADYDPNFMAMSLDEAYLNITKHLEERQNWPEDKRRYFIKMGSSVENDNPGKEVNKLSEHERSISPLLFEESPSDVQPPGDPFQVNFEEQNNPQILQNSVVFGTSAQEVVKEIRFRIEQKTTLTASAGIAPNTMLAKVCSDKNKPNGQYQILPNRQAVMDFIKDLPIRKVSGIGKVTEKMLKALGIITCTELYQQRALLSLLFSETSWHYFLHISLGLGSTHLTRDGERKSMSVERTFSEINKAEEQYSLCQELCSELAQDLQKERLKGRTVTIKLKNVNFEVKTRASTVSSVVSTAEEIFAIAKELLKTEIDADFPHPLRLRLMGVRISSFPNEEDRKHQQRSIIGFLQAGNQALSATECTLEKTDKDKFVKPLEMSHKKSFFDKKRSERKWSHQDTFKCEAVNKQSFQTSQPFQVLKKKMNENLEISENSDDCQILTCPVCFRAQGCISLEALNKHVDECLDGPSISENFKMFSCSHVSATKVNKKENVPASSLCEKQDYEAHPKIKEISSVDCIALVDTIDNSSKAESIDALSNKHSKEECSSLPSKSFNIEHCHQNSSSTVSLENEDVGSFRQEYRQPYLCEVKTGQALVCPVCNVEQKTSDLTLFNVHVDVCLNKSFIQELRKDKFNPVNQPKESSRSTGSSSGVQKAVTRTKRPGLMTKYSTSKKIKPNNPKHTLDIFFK

Potency, active:
O=C(CN1CCN(S(=O)(=O)c2cc(Cl)ccc2Cl)CC1)c1ccc(O)c(O)c1 28.2 µM
COc1ccc(Cc2nnc(NC(=O)Cc3cccs3)s2)cc1 14.1 µM
COC1=C/C(=C/c2c(N)n3nc(CC(=O)N4CCOCC4)sc3nc2=O)C=CC1=O 79.4 µM
CN1CCOC1c1ccc(C2OCCN2C)cc1 (stereo not drawn) 39.8 µM
Cc1cc(C(=O)OCC(=O)NCc2ccco2)c(C)n1-c1ccccc1 79.4 µM
CN(c1ccccc1)S(=O)(=O)c1ccc(Cl)c(C(=O)OCC(=O)NCc2ccco2)c1 79.4 µM
O=C1COc2c1ccc(O)c2O 25.1 µM
CN(C(=O)COC(=O)c1cc(-c2ccco2)nc2ccccc12)C1CCS(=O)(=O)C1 (stereo not drawn) 20 µM
CC1OC(OCC2OC(Oc3c(-c4ccc(O)c(O)c4)oc4cc(O)cc(O)c4c3=O)C(O)C(O)C2O)[C@@H](O)C(O)C1O (stereo partly drawn) 10 µM
Clc1ccccc1CSc1nnc(-c2ccco2)c(-c2ccco2)n1 35.5 µM
C=CCn1c(=S)[nH]c2scc(-c3ccco3)c2c1=O 22.4 µM
Cc1ccc(/C=C/C(=O)Nc2ccc([N+](=O)[O-])c(NC(=O)/C=C/c3ccc(C)o3)c2)o1 28.2 µM
O=C(Nc1nc(-c2ccco2)c(-c2ccco2)s1)c1ccco1 79.4 µM
O=C1CSC(=S)N1/N=C/c1ccc(O)c([N+](=O)[O-])c1 28.2 µM
Cc1ccc(/C([O-])=C(/C(=S)NCc2ccco2)[n+]2ccccc2)cc1[N+](=O)[O-] 25.1 µM
C=CC1=C(C(=O)O)N2C(=O)[C@@H](NC(=O)/C(=N\OCC(=O)O)c3csc(N)n3)[C@H]2SC1 50.1 µM
COc1cccc2c1C(=O)c1c(O)c3c(c(O)c1C2=O)CC(O)(C(C)=NNC(=O)c1ccc(Cl)c(Cl)c1)CC3OC1CC(N)C(O)C(C)O1 (stereo not drawn) 17.8 µM

Potency, inactive:
CC[C@H](C)[C@H](NC(=O)[C@H](CCCNC(=N)N)NC(=O)[C@H](CCCNC(=N)N)NC(=O)[C@H](CC(C)C)NC(=O)[C@H](Cc1ccccc1)NC(=O)CNC(=O)CNC(=O)[C@@H](N)Cc1ccc(O)cc1)C(=O)N[C@@H](CCCNC(=N)N)C(=O)N1CCC[C@H]1C(=O)N[C@@H](CCCCN)C(=O)N[C@@H](CC(C)C)C(=O)N[C@@H](CCCCN)C(=O)N[C@@H](Cc1c[nH]c2ccccc12)C(=O)N[C@@H](CC(=O)O)C(=O)N[C@@H](CC(N)=O)C(=O)N[C@@H](CCC(N)=O)C(=O)O
COC1[C@H](OC(N)=O)C(O)[C@H](Oc2ccc3c(O)c(NC(=O)c4ccc(O)c(CC=C(C)C)c4)c(=O)oc3c2C)OC1(C)C (stereo partly drawn)
COc1ccc(C(=O)N2CCC3(CC2)CCN(c2ccccn2)CC3)cc1
CN(Cc1ccco1)c1ncncc1-c1ccoc1
O=C(O)C1=C/C(=C/C=[N+]2c3cc(O)c(O[C@H]4OC(CO)[C@@H](O)[C@@H](O)[C@@H]4O)cc3C[C@@H]2C(=O)[O-])C[C@H](C(=O)O)N1 (stereo partly drawn)
CCOc1ccc(NC(=O)Cn2c(C)ccc(C#N)c2=O)cc1
Cc1csc(NCC(=O)c2c[nH]c3ccccc23)n1
CC(C)(C)OC(=O)N(Cc1ccco1)S(=O)(=O)c1ccccc1Br
Cc1cccc(-c2nnc(SC(C)C(=O)Nc3ccccc3)n2C)c1 (stereo not drawn)
CCCCCCCNc1ccc(/C=C/c2ccnc3ccccc23)cc1
O=C(c1cc(C(F)(F)F)cc(C(F)(F)F)c1)N1CCC2(CCCN(Cc3ccncc3)C2)CC1
C[N+]1(CC(=O)c2cccs2)CCOCC1
COC1C[C@@H](O[C@@H]2C(C)C(=O)OC(C)C(C)C(O)C(C)C(=O)[C@@]3(CO3)CC(C)C(OC3OC(C)CC(N(C)C)C3O)C2C)OC(C)[C@@H]1O (stereo partly drawn)
O=C(c1cnccn1)N1CCC2(CCN(Cc3cc(C(F)(F)F)cc(C(F)(F)F)c3)CC2)CC1
CCN(CC)/[N+]([O-])=N/OCOC(=O)Cc1c(C)n(C(=O)c2ccc(Cl)cc2)c2ccc(OC)cc12
COCCn1c(SCC(=O)N2CCCCCC2)nc2c(c1=O)SCC2
Cn1cc(-c2nc3cnc(N4CCNCC4)nc3n(CCc3ccccc3)c2=O)c2ccccc21
O=C(Nc1ccc(Cl)cc1)c1cnn2c1NC(=C1CC1)C=C2C(F)F
CCOC(=O)CSC1=Nc2ccccc2C2=NC(CCC(=O)NCc3ccc(F)cc3)C(=O)N12 (stereo not drawn)
Cc1ccc(Cn2cnc3c(cnn3C(C)(C)C)c2=O)c(F)c1
COC(=O)c1ccccc1NS(=O)(=O)c1ccc2c(c1)CCCN2C(C)=O
CCOC(=O)c1ccc(-c2ccc(/C=C(\C#N)C(=O)Nc3ccc(OCC)cc3)o2)cc1
COc1ccccc1Nc1cc(C(=O)NCCCN(C)C2CCCCC2)c2ccccc2n1
C/C=C/NNC(=O)Cc1ccc(OC)cc1
COc1ccc(CNc2ncncc2-c2ccccc2OC)c(OC)c1
O=[N+]([O-])c1cccc(/C([O-])=C(/C(=S)Nc2ccccc2F)[n+]2ccccc2)c1
COc1ccccc1CNc1ncncc1-c1cccnc1
COc1ccc2[nH]cc(CCNc3nc(-c4cccc(NS(C)(=O)=O)c4)nc4ccccc34)c2c1
CCOc1ccccc1C1NC(=O)NC(C)=C1C(=O)OCc1ccco1 (stereo not drawn)
COc1cc(/C=C/C(=O)OCC(=O)Nc2cccc(Oc3ccccc3)c2)ccc1O
COc1cc2nc(N3CCCN(C)CC3)nc(NC3CC3)c2cc1OC
Nc1ncnc2c1c(I)cn2[C@@H]1C[C@H](N)[C@@H](O)[C@H]1O
C[C@@H](O)[C@@H]1NC(=O)[C@H](CCCCN)NC(=O)[C@H](Cc2c[nH]c3ccccc23)NC(=O)[C@H](Cc2ccccc2)NC(=O)[C@H](Cc2ccccc2)NC(=O)[C@H](CC(N)=O)NC(=O)[C@H](CCCCN)NC(=O)[C@@H](NC(=O)[C@@H]2CCCN2)CSSC[C@@H](C(=O)N[C@@H](CCCCN)C(=O)O)NC(=O)[C@H](CO)NC(=O)[C@H](CO)NC(=O)[C@H](Cc2ccccc2)NC1=O (H-PCKNFFWKTFSSCK-OH; disulfide 2-13)
CCNc1ncc2nc(CCc3ccccc3)c(=O)n(-c3ccc(OC)cc3)c2n1
Cc1noc(C)c1-c1nc(Nc2ccccc2)c2ccccc2n1
CCOc1cccc(CC(=O)N2CCc3c([nH]c4ccccc34)C2c2ccc(F)cc2)c1OCC (stereo not drawn)
Cc1cc(C)c2nc(-c3cccnc3)cc(C(=O)Nc3ccc(S(=O)(=O)Nc4onc(C)c4C)cc3)c2c1
CCOC(=O)C1CCCN(C(=O)c2ccc(CS(=O)(=O)c3ccc(Br)cc3)o2)C1 (stereo not drawn)
O=C1CCC[C@@H]2C[C@@]3(C[C@@H]4CCN1[C@H]24)Nc1ccccc1NC3=NCc1ccccc1
CCN1CCN(C(=O)C2CCN(S(=O)(=O)c3cc(Cl)ccc3Cl)CC2)CC1
O=C(c1csnn1)N1CCC[C@@]2(CCN(c3cccc(-c4ccccc4)c3)C2)C1
COc1ccc(Cl)cc1NC(=O)CCC(=O)c1ccc(C)cc1
O=P(O)(O)OC[C@H](O)CO
CC(C)=CCC/C(C)=C/CC/C(C)=C/CC/C(C)=C/CO
O=C(c1cnccn1)N1CCC2(CCCN(Cc3ccccc3)C2)CC1
Cc1nc2cnc(N3CCNCC3)nc2n(Cc2ccc(F)cc2)c1=O
COC(=O)N1CCC[C@@]2(CCN(C(=O)NC(C)C)C2)C1
COCCn1c(=O)c(-c2ccc(OC)cc2)nc2cnc(Oc3cccc(Cl)c3)nc21
Cc1ccc(Cl)cc1NC(=O)CCS(=O)(=O)c1ccc(Br)s1
O=[N+]([O-])c1cc(-c2nc(-c3ccccc3)no2)ccc1NCc1ccco1
O=c1c(-c2ccc(F)cc2)nc2cnc(N3CCNCC3)nc2n1Cc1cccs1
COC(=O)c1ccc2c(c1)N(CC(=O)Nc1ccc(C)c(C)c1)C(=O)c1ccccc1S2
O=[N+]([O-])c1ccc(/C=C/c2ccc3cccnc3c2)cc1
COc1cccc(NC(=O)COC(=O)c2ccc3ccccc3n2)c1
C[C@@H]1O[C@@H](OC[C@H]2O[C@@H](Oc3cc(O)c4c(c3)O[C@H](c3ccc(O)c(O)c3)CC4=O)[C@H](O)[C@@H](O)[C@@H]2O)[C@H](O)[C@H](O)[C@H]1O
CC(C)(CNC(=O)c1ccc(Cl)c(S(=O)(=O)N2CCc3ccccc3C2)c1)N1CCOCC1
Cn1cccc1C(=O)N1CCC2(CC1)CN(c1cccc(-c3ccccc3)c1)C2
CCOC(=O)C1CCN(C(c2ccc(F)cc2)c2sc3nc(-c4ccco4)nn3c2O)CC1 (stereo not drawn)
CCOc1ccc(NC(=O)c2ncoc2-c2ccco2)cc1
CC(C)(C)C1C/C(=C/c2ccco2)C(=O)/C(=C/c2ccco2)C1 (stereo not drawn)
COc1ccc(NC(=O)COCc2cc(-c3ccco3)on2)cc1

activity, negative = inhibition, inactive:
CC[C@]1([C@H]2O[C@@H]([C@@H]3O[C@](O)(CO)[C@@H](C)C[C@H]3C)C[C@H]2C)CC[C@@H]([C@]2(C)CC[C@@]3(C[C@@H](O)[C@@H](C)[C@@H]([C@H](C)[C@H](OC)[C@H](C)C(=O)O)O3)O2)O1 -5.79% [at 19.4 µM]
Cc1ccc(-c2nnc(SCC(=O)NCc3ccccc3)nc2-c2ccc(C)cc2)cc1 -7.44% [at 60.1 µM]
CC(=O)OC1C([N+]2(C)CCCCC2)C[C@H]2C3CC[C@H]4C[C@H](OC(C)=O)C([N+]5(C)CCCCC5)CC4(C)C3CCC12C (stereo partly drawn) -5.47% [at 19.4 µM]
CCN(Cc1ccncc1)C(=O)[C@@H](CO)c1ccccc1 -2.15% [at 12 µM] and -8.7% [at 19.4 µM]
Cc1cccc(C)c1NC(=O)NC1=CCCN1C 0.19% [at 19.4 µM]
CC[C@H](C)[C@H](NC(=O)[C@@H](N)CCC(=O)O)C(=O)N[C@@H](CC(C)C)C(=O)N[C@@H](CC(=O)O)C(=O)N[C@H](C(=O)N1CCC[C@H]1C(=O)N[C@@H](CO)C(=O)N[C@H](C(=O)O)[C@@H](C)O)C(C)C 19.2% [at 60.1 µM]
C=C[C@](C)(O)CCC1C(=C)CCC2[C@@](C)(CO)CCC[C@@]12C (stereo partly drawn) -3.85% [at 60.1 µM]
CCOC(=O)Cn1c(=O)sc2cccc(Cl)c21 -6.5% [at 12 µM]
CC(=O)/C(C)=N\O -8.23% [at 19.4 µM]
CC(C)(O)c1ccccc1CC[C@H](SCC1(CC(=O)O)CC1)c1cccc(/C=C/c2ccc3ccc(Cl)cc3n2)c1 -3.16% [at 19.4 µM]
